Assay results published in PubChem BioAssay AID1347077 (National Center for Advancing Translational Sciences (NCATS), 2019).
Hit rate of the full screen: of about 44,000 compounds, fewer than 10 were called active. Only a sample is shown. Values without a mark were called inactive. The call rests on the fitted dose curve; in most records, active means well fitted activation curve with a large enough effect; inconclusive means small, poorly fitted or top-dose-only effect, or another doubt; inactive means no such curve, though single readings can be large or run the other way.

The compounds below were run against Beta-2 adrenergic receptor (Homo sapiens) (UniProt P07550) (assay: qHTS assay of beta-arrestin-biased ligands of beta2-adrenergic receptor: NCGC Sytravon Library Screen). Conditions: HTLA Tango cells, beta-arrestin recruitment, luciferase luminescence, 18 h; series mostly up to 46.1 µM; activation: at the top concentration.
Beta-2 adrenergic receptor (Homo sapiens), sequence (P07550 whole entry, looked up): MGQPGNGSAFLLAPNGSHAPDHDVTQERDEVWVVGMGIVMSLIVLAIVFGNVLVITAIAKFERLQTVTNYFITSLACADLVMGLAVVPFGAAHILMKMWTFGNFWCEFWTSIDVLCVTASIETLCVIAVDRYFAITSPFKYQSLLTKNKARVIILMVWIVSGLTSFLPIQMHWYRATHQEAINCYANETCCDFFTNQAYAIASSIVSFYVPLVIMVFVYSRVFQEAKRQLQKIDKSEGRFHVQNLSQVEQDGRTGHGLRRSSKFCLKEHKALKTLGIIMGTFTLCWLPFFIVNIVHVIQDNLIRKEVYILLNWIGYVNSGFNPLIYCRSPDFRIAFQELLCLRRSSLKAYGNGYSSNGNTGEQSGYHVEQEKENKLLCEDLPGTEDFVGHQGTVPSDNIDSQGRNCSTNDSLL
Excerpt: The concept of biased agonism is an emerging concept of molecular pharmacology which proposes that seven transmembrane receptors (7TMRs) or G protein-coupled receptors (GPCRs), exist in multiple signaling conformations and complexes and that ligands (either agonists or antagonists) can induce signaling biased responses for distinct signal transduction cascades. […] Furthermore, accumulating evidence over the last decade has drawn attention to a novel function of beta-arrestins as signal transducers that scaffold various signaling molecules upon activation of 7TMRs. […] This beta-arrestin-biased signaling presumably leads to distinct physiological outcomes from those by G protein activation. Additionally, the active receptor conformations which prefer on this beta-arrestin signaling are likely different from those activating G protein signaling. […] The goal of this screening project will be to discover and optimize novel beta-arrestin-biased ligands for beta2-AR signaling. A luminescent cell-based assay for beta2-AR-mediated agonism, known as the Tango assay, has been validated in which ligand binding of a recombinant beta2-AR and subsequent recruitment of a recombinant beta-arrestin lead to the release of the transcriptional activator tTA, which upregulates transcription of a tTA-responsive luciferase gene. […] Compounds from the NCGC Sytravon Library collection were screened as a concentration-titration series that ranged from 46 microM to 0.6 nM. NIH Molecular Libraries Probe Production Network [MLPCN] NIH Chemical Genomics Center [NCGC] MLPCN Grant: Fast-track/HHSN271700800025C PI: Bryan Roth and Bob Lefkowitz
Tango cells were dispensed into white, solid, tissue-culture-treated 1536-well plates at 1500 cells/well in DMEM, containing 1% fetal bovine serum (FBS). Then, 23 nL of compounds or DMSO were delivered to each well using a pin tool. Plates were incubated at 37 degrees C, 5% CO2 for 18 hr. Then 2.5 uL luminescent substrate mix (in-house prepared: 150 mM Tris-Cl, pH 7.6, 3 mM MgCl2, 1% Triton X-100, 5 mM DTT, 0.5 mM CoA, 0.15 mM ATP, 0.44 mM D-luciferin, final concentrations) was added to each well. Plates were then incubated for 15 minutes at room temperature, and subsequently measured on a ViewLux plate reader for luminescent signal using a clear filter with a 10 second exposure and 2x binning. The %Activity was determined from the corrected luminescence values. […] Concentration-response curves were fitted to the signals arising from the resulting luminescence. The concentration-effect curves were then classified based on curve quality (r2), response magnitude and degree of measured activity, and compounds were subsequently categorized based on their curve class.
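Further: 0% = DMSO and full agonism = EC100 isoproterenol or metaproterenol.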

| Structure (SMILES) | activation [%] |
| --- | --- |
| CCOC(=O)c1cc(-c2ccc(OC)c(S(=O)(=O)Nc3ccc(OC)cc3OC)c2)on1 | 1.94 |
| Cc1cccc(NC(=O)c2ccc3nc(C(C)C)oc3c2)c1C | 0.235 |
| COc1ccc(Cl)cc1-n1c(CCC(=O)O)ccc1-c1ccc(C)cc1 | 0.64 |
| O=C(Nc1ccccc1F)C(c1ccccc1)N1Cc2ccccc2C1=O (centres undefined) | -0.457 |
| Cc1ccc(-c2cc(N)n(Cc3cccc(Cl)c3)n2)cc1 | 0.672 |
| Cc1nc(SCC(=O)N2CCN(c3ccccc3)CC2)[nH]c(=O)c1C | 0.294 |
| Cc1ccc(C)c(N2CCN(C(=O)C3CCC(CNS(=O)(=O)c4cccs4)CC3)CC2)c1 (centres undefined) | -1.22 |
| CCOc1ccc(CNCCSc2nnnn2C)cc1 | 0.552 |
| NS(=O)(=O)c1ccc(NC(=O)C(=O)Nc2ccc3nc4n(c(=O)c3c2)CCCCC4)cc1 | -2.66 |
| CCc1ccc(-n2nnc(-c3nc(-c4ccccc4)no3)c2C)cc1 | -0.41 |
| COc1cccc(CNc2nccn(-c3ccc(OC)c(OC)c3)c2=O)c1 | 0.0673 |
| COc1ccc(NC(=O)CSc2nc3ccccc3[nH]2)cc1 | -2.24 |
| CC(C)c1ccc(NC(=O)C2CCN(c3nc(-c4ccc(C(C)C)cc4)no3)CC2)cc1 | -0.161 |
| CCOc1cccc2cc(-c3cn4c(n3)sc3cc(C)ccc34)c(=O)oc12 | -2.89 |
| CCc1cc2c(cc3c(=O)n(CC(=O)NCc4cccc(Cl)c4)nc(CC)n32)s1 | 0.858 |
| Cc1cc(C)cc(NS(=O)(=O)c2cc3c(cc2C)NC(=O)CO3)c1 | -0.844 |
| Cc1[nH]c2ccccc2c1C(c1ccccc1)c1cccs1 (centres undefined) | 0.001 |
| CCOC(=O)c1c(C)[nH]c(C)c1S(=O)(=O)N1CCC(C(=O)Nc2ccc(C)c(Cl)c2)CC1 | -0.156 |
| Cc1csc2nc(COc3ccc(NC(=O)COc4ccccc4)cc3)cc(=O)n12 | 0.0821 |
| COc1ccc(OC)c(CNC(=O)c2c3c(nc4ccccc24)C(=O)N(C2CCCCC2)C3)c1 | -0.621 |
| Cc1ccc(NC(=O)CN2C(=O)C(c3ccc(F)cc3)=NC23CCCCCC3)c(C)c1 | -2.97 |
| CCOc1ccc(C(=O)Nc2ccc3nc4c(c(Nc5ccccc5OC)c3c2)CCCC4)cc1 | 1.06 |
| CCc1ccc(S(=O)(=O)c2nnn3c2nc(N2CCN(CC)CC2)c2sccc23)cc1 | 0.0012 |
| O=C(c1ccccc1F)N1CCC(c2nc3c(nnn3Cc3cccc(F)c3)c(=O)[nH]2)CC1 | 0.988 |
| Cc1cc(=O)c2cc(C(=O)Nc3cccc(C)c3C)ccc2[nH]1 | -2.58 |

| Structure (SMILES) | activation [%] |
| --- | --- |
| O=C(Nc1nnc(S(=O)(=O)N2CCOCC2)s1)c1cccc(Br)c1 | -0.507 |
| COc1cccc(-c2nnc(SCC(=O)N3CCC(C)CC3)o2)c1 | 0.664 |
| COc1ccc2c(C)c(CCC(=O)NCc3ccc(OC)c(OC)c3)c(=O)oc2c1 | 1.22 |
| O=C(Cn1cc(SCc2cccc(Cl)c2)c2ccccc21)N1CCCCC1 | -0.201 |
| COc1ccc(-c2cn3c(n2)sc2cc(C(=O)Nc4ccccc4F)ccc23)cc1 | 0.202 |
| COc1cc(OC)c(OC)cc1/C=C/c1nc2ccccc2c(=O)n1-c1ccc(Br)c(C)c1 | 1.95 |
| CCOC(=O)c1c(S(=O)(=O)N2CCCC(C(=O)NCc3ccc(F)cc3)C2)c(C)n(CC)c1C (centres undefined) | -1.48 |
| COc1ccc(CCNC(=O)CCCCn2c(=O)c3ccccc3n(Cc3ccccc3C)c2=O)cc1OC | 8.59 |
| CCOc1ccc(S(=O)(=O)c2cn(Cc3ccccc3)c3ccc(OCC)cc3c2=O)cc1 | 0.937 |
| COc1ccc(NC(=O)CSc2nccn2C2CCCC2)cc1OC | -2.77 |
| Cc1ccc(-c2cnc(C3CC3)o2)cc1S(=O)(=O)Nc1cccc(C)c1C | 0.723 |
| COc1ccc(S(=O)(=O)NCC(c2ccco2)N2CCOCC2)cc1 (centres undefined) | -2.12 |
| CCOC(=O)c1c(NC(C)=O)c2c3c(sc2n1Cc1c(C)cc(C)cc1C)CCCC3 | -0.225 |
| COc1ccc(-c2[nH]c3c(c2-c2c(-n4cccc4)n(C)c(=O)n(C)c2=O)c(=O)n(C)c(=O)n3C)cc1 | -2.25 |
| CC(C)c1ccc(NC(=O)Cn2nnc(C(=O)NCCc3ccccc3)c2N)cc1 | -0.0029 |
| CCn1c(=O)cc(OCC(=O)Nc2cc(Cl)c(OC)cc2OC)c2ccccc21 | 1.08 |
| CCc1ccc(NC(=O)Cn2c(=O)n(CCC(=O)NCc3ccc4c(c3)OCO4)c(=O)c3ccccc32)cc1 | 1.01 |
| Cc1cc(C)cc(NC(=O)CSc2nc3nccnc3c(=O)n2CCc2c[nH]c3ccccc23)c1 | -0.453 |
| Cc1c(NC(=O)Cc2ccccc2)cccc1-c1nc2cccnc2s1 | -2.39 |
| COc1ccc(S(=O)(=O)NCC(c2ccc(N(C)C)cc2)N2CCCC2)cc1 (centres undefined) | 1.28 |
| COc1ccc(N2CCN(S(=O)(=O)CCNC(=O)C(c3ccccc3)c3ccccc3)CC2)cc1 | 0.864 |
| N#C/C(=C\c1cccc(F)c1)c1nc(-c2cc3c(ccc4ccccc43)oc2=O)cs1 | -0.271 |
| CCn1c2ccccc2c2nnc(N3CCN(c4cc(C)ccc4C)CC3)nc21 | -0.208 |
| CCOc1ccc(OCC)c(NC(=O)c2c(C)nn(-c3ccccc3)c2-n2cccc2)c1 | -4.02 |
